# Compound activity: PubChem BioAssay, Broad Institute
# Compounds with a hit are over-represented: about 3% of the library has one in this group of screens.
# esBAF inh – Bmi1 luciferase reporter increase in mESCs, primary screen, esBAF inhibitor project, mouse ES cells, Bmi1 luciferase knock-in, single point. 24 h; 100% = twice the neutral-well signal. reporter increase, % at 12.5 µM. 350,000 tested, 2% active. AID 602393, 2012; in the data active means activation above about 40%;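 further: 0% = median of the plate's neutral control wells and 100% = double that signal; a rise in the Bmi1 reporter signal indicates esBAF inhibition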
# Statin myotox sup – suppressors of statin myotoxicity in C2C12 myotubes, primary screen, cell-based, single point, plate reader; C2C12 myotubes + simvastatin, ATP luminescence, 48 h; scaled: DMSO 0, geranylgeraniol control 100; 330,000 tested, 0.78% active; AID 602340, 2012; rescue of ATP level, % at 7.49 µM;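 active means mean ATP rescue above about 67%, or every replicate alone reaching that limit, limit read from the data, passing the limit was not always enough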;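 further: myotubes were challenged with 10 µM simvastatin during compound exposure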
# MITF act – activators of MITF-driven TRPM1 promoter reporter, primary screen, cell-based, SK-MEL-5, luciferase, single point. activation, % at 12.5 µM. 300,000 tested, 0.75% active. AID 588334, 2011. SK-MEL-5 TRPM1-promoter luciferase, 24 h; % of positive control, neutral wells = 0;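 active means mean activation of at least 80% with every replicate also reaching 80%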;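 further: 0% = neutral control wells and 100% = parthenolide positive control wells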
# Wnt bcat act – Wnt/beta-catenin pathway activators, primary screen, cell-based, plate reader, single point; AID 743398, 2014; 300,000 tested, 1.2% active; activation, % at 9.35 µM; Wnt/beta-catenin reporter cell assay, activator; in the data active means activation above about 30%, passing the limit was not always enough;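 further: 0% = neutral control wells and 100% = positive control wells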
# The depositor's hits bear a star; ? = inconclusive; / = no result shown.
SMILES,esBAF inh,Statin myotox sup,MITF act,Wnt bcat act
Cc1ccc(C(C(=O)NC2CCCC2)N(Cc2cccs2)C(=O)CNC(=O)c2cccs2)o1 (stereo unspecified),-1.4,136.0*,6.4,-1.0
CCCC(=O)Nc1ccc2c(c1)OC[C@@H](C)N(Cc1cccc(F)c1)C[C@@H](C)[C@H](OC)CN(C)C2=O,3.3,33.2,/,/
COc1ccc(S(=O)(=O)N(C)C[C@H]2OCCCC[C@H](C)Oc3ccc(NC(=O)Nc4ccccc4)cc3C(=O)N([C@@H](C)CO)C[C@H]2C)cc1,-1.1,/,/,/
Cc1ccc(-c2noc(CN3CCCCC3)n2)cc1,34.4,/,/,/
O=C(Nc1nc2c(F)cc(F)cc2s1)C1CC1,49.3*,-3.2,/,14.9
CNC[C@H]1Oc2ncc(C#Cc3ccccc3F)cc2C(=O)N([C@@H](C)CO)C[C@H]1C,2.0,9.8,/,/
CCc1ccc(C(=O)Nc2cc(C)on2)o1,51.2*,5.2,73.2,9.0
COc1ccc(C(C#N)=Cc2ccc(OC)c(OC)c2)cc1,68.4*,0.1,/,2.0
COc1ccc(CN(C)C[C@H]2Oc3ccc(NC(=O)C4CC4)cc3CC(=O)N([C@@H](C)CO)C[C@H]2C)cc1,7.3,19.2,/,/
C/C(=N/NC(=O)c1ccco1)c1ccc(NC(=O)c2ccc(Br)o2)cc1,46.9*,-4.8,70.7,17.2
Cc1cccc(C(=O)Nc2nnc(SCC(=O)Nc3ccc4c(c3)oc3ccccc34)s2)c1,/,/,14.2,-1.9
O=C(Nc1ccc2c(c1)OCO2)c1ccc(CO)cc1,38.3,-1.0,34.8,48.3*
CO[C@H]1CN(C)C(=O)c2ccc(NC(=O)c3nc4ccccc4s3)cc2OC[C@H](C)N(Cc2cncnc2)C[C@@H]1C,21.4,32.0,/,/
COc1ccc(NC(=O)Nc2ccc3c(c2)C(=O)N([C@@H](C)CO)C[C@@H](C)[C@@H](CN(C)C(=O)Nc2ccccc2)OCCCC[C@@H](C)O3)cc1,0.2,15.8,/,/
COc1cccc(C(=O)Nc2cc(C(=O)NCCc3ccccc3)ccc2Cl)c1,29.1,-70.6,44.2,0.2
CC1CCN(C(=O)CCC(=O)N2CC(C)Oc3ccccc32)CC1 (stereo unspecified),-0.4,-1.2,-7.6,-1.5
O=C(O)CN1C(=O)/C(=C/C=C/c2ccccc2)SC1=S,/,/,4.2,49.0*
O=C(Nc1nc2ccsc2c(=O)s1)c1ccc(F)cc1Cl,/,/,/,51.7*
Cc1ccc2nc(NC(=S)NC(=O)c3cccs3)sc2c1,50.6*,4.0,21.1,/
O=C(c1cccc(Cl)c1)c1nn(-c2ccccc2)c(=O)cc1C(F)(F)F,4.0,105.3*,-19.5,/
C[C@H]1CN([C@@H](C)CO)S(=O)(=O)c2ccc(-c3ccncc3)cc2O[C@@H]1CN(C)C(=O)c1ccc2c(c1)OCO2,-3.2,-7.8,/,/
CCCCOc1ccc(C(=O)Nc2ccc3c(c2)OCO3)cc1,42.4*,-5.5,70.6,35.0*
Cc1csc(NC(=O)c2ccc3c(=O)n4c(nc3c2)CCCCC4)n1,/,/,68.3,10.2
COc1ccc(C(=O)NCc2ccc(-c3nc4ccccc4s3)cc2)cc1OC,46.9*,/,72.6,7.3
CCC(C)C(=O)Nc1nnc(-c2cccs2)s1 (stereo unspecified),?,/,/,34.1*
SMILES,esBAF inh,Statin myotox sup,MITF act,Wnt bcat act
O=C(C[C@H]1C[C@H]2c3cc(NS(=O)(=O)c4ccc(F)cc4)ccc3O[C@H]2[C@@H](CO)O1)NC1CCCCC1,12.3,-3.6,/,/
CCOC(=O)c1ccc(NC(=O)C2CC3CCC2C3)cc1 (stereo unspecified),/,/,/,45.5*
CC1CCCC(C)N1C(=O)c1cc(-c2ccc3c(c2)OCO3)on1 (stereo unspecified),56.4*,-3.4,94.8*,0.7
CO[C@@H](CN(C)C(=O)c1ccc2c(c1)OCO2)[C@@H](C)CN([C@@H](C)CO)S(=O)(=O)c1ccc(F)cc1,2.9,-8.5,/,/
Cc1ccc(-c2cnc3ccccc3n2)cc1C,-32.7,-50.5,-15.9,40.2*
CCCCCCCNC(=O)C1(CC2CC(c3ccc(Cl)cc3)=NO2)CCN(C(=O)OC(C)(C)C)CC1 (stereo unspecified),-3.8,121.1*,-7.4,-2.2
C[C@H](CO)N1C[C@H](C)[C@H](CN(C)C(=O)Nc2ccc(F)cc2)Oc2ccc(NC(=O)Nc3ccccc3)cc2C1=O,2.7,-6.0,/,/
CCCN(C)C[C@H]1Oc2ncc(-c3cccc(C(=O)N(C)C)c3)cc2C(=O)N([C@@H](C)CO)C[C@H]1C,0.1,14.7,/,/
CC(C)NC(=O)N(C)C[C@@H]1Oc2ncc(C#CC3(O)CCCC3)cc2C(=O)N([C@@H](C)CO)C[C@@H]1C,3.1,7.0,/,/
COC(=O)c1cc(-c2ccc(OC)cc2)n[nH]1,?,3.1,91.4*,-1.7
C[C@H]1CN([C@@H](C)CO)C(=O)c2cccc(NC(=O)C3CCCCC3)c2O[C@H]1CN(C)S(=O)(=O)c1ccc(F)cc1,-7.2,-43.0,/,/
COc1ccc2oc(C(=O)Nc3nc4ccc(S(C)(=O)=O)cc4s3)c(C)c2c1,2.1,-19.6,19.0,-0.5
O=C(Nc1ccc2c(c1)OCO2)C1CC(c2ccccc2Cl)=NO1 (stereo unspecified),64.0*,8.3,43.8,/
COc1cccc(C(=O)NCC2CCCN2S(=O)(=O)c2ccccc2)c1 (stereo unspecified),-3.3,-0.9,2.6,-0.7
CC(=O)c1sc(Nc2nc3ccc(F)cc3s2)nc1C,/,/,43.5,67.0*
O=C(COc1ccccc1[N+](=O)[O-])N/N=C/c1cccc(OC(=O)c2ccc3c(c2)OCO3)c1,/,/,95.1*,28.6
CN(C)C(=O)[C@@H]1[C@@H](CO)[C@@H]2Cn3c(ccc(-c4cccc(F)c4)c3=O)[C@@H]2N1C(=O)c1cnccn1,1.2,-9.9,/,/
Cc1cccc(-n2ncc3c(N4CCC5(CC4)OCCO5)ncnc32)c1,53.7*,-13.0,73.3,15.9
CC/C(O)=C(\C#N)c1nnc2n1CCCCC2,-1.1,86.7*,6.1,-6.1
COc1ccc(C#Cc2cnc3c(c2)C(=O)N([C@@H](C)CO)C[C@@H](C)[C@H](CN(C)C(=O)CN(C)C)O3)cc1,0.1,1.2,/,/
C[C@@H]1CN([C@@H](C)CO)C(=O)c2cc(NS(=O)(=O)c3cccs3)ccc2O[C@@H](C)CCCCO[C@H]1CN(C)S(=O)(=O)c1cn(C)cn1,4.5,-20.1,/,/
CCN(CC)c1nc2c3c(nc4c(c3c1C#N)CC(=O)N4c1ccc(Cl)cc1)NC(C)=N2,/,/,5.8,3.5
C=C(C)C1CC=C(C)/C(=N/NC(=O)c2ccoc2C)C1 (stereo unspecified),72.8*,-4.5,28.8,/
CC(C)COC(=S)Nc1ccccc1,59.5*,-14.7,50.0,/
O=C(Nc1cccc(Cl)c1)c1ccc2sc([C@H]3C[C@H](O)[C@@H](CO)O3)nc2c1,66.5*,-22.2,/,-0.7
CC(C)(C)c1ccc(N2C(=O)Cc3c2nc(N)c(C#N)c3N)cc1,51.1*,15.4,/,/
[O-]/[N+](=C/c1ccc(F)cc1)c1ccc(Cl)cc1,/,16.1,49.6,/
CC(=O)NC(CC(=O)NNC(=O)COc1c(C)cccc1C)c1ccccc1 (stereo unspecified),/,/,-3.9,61.6*
